# The sample as a whole holds a higher share of hits than the screen did.
# CHX counter – Cycloheximide Counterscreen for Small Molecule Inhibitors of Shiga Toxin | cell reporter, cycloheximide protein synthesis inhibition counterscreen | max response, % | 12% of 300,000 active; in the data active means max response mostly above about 13%, no sharp cut-off; inactive means mostly below about 14%; further: read at 38.3 µM for the half of the compounds with a filed dose; 0% is about no effect
# AmpC inh detg – qHTS Inhibitors of AmpC Beta-Lactamase (assay with detergent); Potency, µM (titrated, usually from 114 µM), for the others: at the top dose activity change, negative = inhibition, usual class: inhibitors; AID 485294, 2010; 0.041% of 370,000 active; AmpC hydrolysis of nitrocefin, absorbance 480 nm, 0.01% Triton; P00811;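 further: potency means the concentration at half of the fitted maximal effect; 0% = no-compound wells and -100% = no-enzyme wells; nearly all actives have a fitted effect of over 25% in size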
# Target sequence (P00811 whole entry, looked up): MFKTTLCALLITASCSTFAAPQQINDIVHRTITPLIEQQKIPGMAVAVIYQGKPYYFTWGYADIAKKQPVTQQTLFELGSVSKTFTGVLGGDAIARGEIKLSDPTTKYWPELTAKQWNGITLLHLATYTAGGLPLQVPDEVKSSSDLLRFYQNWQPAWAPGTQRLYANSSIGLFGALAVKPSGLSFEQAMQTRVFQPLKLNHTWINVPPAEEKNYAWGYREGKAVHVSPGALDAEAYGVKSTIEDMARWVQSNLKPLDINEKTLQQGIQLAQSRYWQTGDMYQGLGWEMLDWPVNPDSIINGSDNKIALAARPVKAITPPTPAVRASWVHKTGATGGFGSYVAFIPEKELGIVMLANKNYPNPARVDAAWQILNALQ
#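 20 mM phosphate pH 7.0 + 0.01% (detergent screen) or 0.0001% Triton X-100; 5.3 nM AmpC reagent; cpd preinc 15 min RT; nitrocefin (800 uM stock) to start; A480 q20 s × 4 min; Activity was normalised to no-enzyme and no-compound control wells.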
# AMA1-RON2 inh – qHTS for Inhibitors of AMA1-RON; Towards Development of Antimalarial Drug Lead: Primary Screen | Plasmodium falciparum AMA1 (3D7) - RON2 peptide interaction | Potency, µM (highest dose often 58.2 µM), for the others: at the top dose activity change, negative = inhibition, most hits filed as inhibitors | AlphaScreen AMA1-biotinylated RON2 peptide binding | 0.2% of 360,000 active;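 further: potency means the concentration at half of the fitted maximal effect; 0% = vehicle wells and -100% = peptide control; nearly all actives have a fitted effect of over 45% in size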
#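 AMA1 (3D7) with his tag at 25 nM final met compounds first, then biotinylated RON2 peptide at 25 nM; detection used donor plus acceptor beads, 10 µg/mL apiece, read by AlphaScreen after 30 min at room temperature.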
# AmpC no deterg – qHTS Inhibitors of AmpC Beta-Lactamase (assay without detergent) | AmpC nitrocefin hydrolysis, absorbance 480 nm, 0.0001% Triton | AID 485341, 2010 | 0.52% of 330,000 active | Potency, µM (highest dose often 57.1 µM), inactives show at the highest dose activity change, negative = inhibition, usual class: inhibitors | P00811;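 further: potency means the concentration at half of the fitted maximal effect; plate controls were no compound for no effect and no enzyme for full effect; nearly all actives have a fitted effect of over 20% in size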
#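 20 mM phosphate pH 7.0 + 0.01% (detergent screen) or 0.0001% Triton X-100; 5.3 nM AmpC reagent; cpd preinc 15 min RT; nitrocefin (800 uM stock) to start; A480 q20 s × 4 min; Activity was normalised to no-enzyme and no-compound control wells.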
# SARS PLP yeast – qHTS of Yeast-based Assay for SARS-CoV PLP; S. cerevisiae expressing SARS-CoV PLpro, growth rescue; Potency, µM (top dose mostly 32.9 µM), without a hit: top-dose activity, positive = growth rescue, actives largely listed as activators; 0.19% of 330,000 active; AID 485353, 2010; calls by dose curve; further: potency means the concentration at half of the fitted maximal effect; 0% is about no effect; nearly all actives have a fitted effect of over 55% in size
# Shiga toxin inh – A qHTS for Small Molecule Inhibitors of Shiga Toxin; Vero cells, Shiga toxin protein synthesis inhibition reporter; inhibition, % at 38.7 µM; 9.2% of 290,000 active; in the data active means inhibition mostly above about 28%, no sharp cut-off; inactive means mostly below about 43%; further: 0% is about no effect
# An asterisk follows results filed as active; ? = inconclusive; / = not tested or not shown; [ ] = remark or other dose. Unless noted, the call rests on the fitted dose curve; in most records, active means well fitted curve in the direction sought with a large enough effect; inconclusive means small, poorly fitted or top-dose-only effect, or another doubt; inactive means no such curve, though single readings can be large; an effect the other way counts as inactive or inconclusive.
SMILES,CHX counter,AmpC inh detg,AMA1-RON2 inh,AmpC no deterg,SARS PLP yeast,Shiga toxin inh
Cc1cc(C(=O)COc2ccccc2C(N)=O)c(C)n1CC1CCCO1 (stereo not drawn),26*,7%,-1%,-16%,-6%,48
O=c1[nH]cnc2c1c(-c1ccccc1)cn2-c1ccc(Br)cc1,-3,-2%,3%,-42%,-55%,0
C#CC[N+](C)(C)CCCCCCCCCCCC,-1,-11%,-6%[11.6 µM],58%,-53%,-11
O=C(CCc1ccccc1)NC(=S)Nc1ccccc1Br,13,-8%,58%,-7%[2.29 µM],-1%,52*
c1ccc(-c2nc3nc4ccccc4nc3n2CC2CCCO2)cc1 (stereo not drawn),30*,0%,-3%,28%,0%,30
COc1ccc(CNC(=O)COC(=O)CN2C(=O)C(C)Oc3ccc(C)cc32)cc1 (stereo not drawn),-2,-10%,-3%,48%,-2%,-10
COc1ccc(N2CCN(C(CNC(=O)C(=O)NCc3ccc4c(c3)OCO4)c3ccco3)CC2)cc1 (stereo not drawn),-3,-9%,-11%,53%,3%,-7
CCc1ccc(C2=CC(c3c(F)cccc3Cl)n3c(nc4ccccc43)N2)cc1 (stereo not drawn),/,-7%,/,/,/,/
COC(=O)c1ccc(/C=C(\C#N)c2ccccn2)cc1,39*,7%,7%,-17%,-6%,133*
O=C(c1ccccc1C(=O)N1CCN(c2ccccc2F)CC1)N1CCN(c2ccccc2F)CC1,-2,?,0%,97%,1%,-3
CCOc1ccc(C(=O)Nc2cc(-c3nc4ccccc4[nH]3)ccc2Cl)cc1[N+](=O)[O-],27*,?,-30%,?,-56%,-4
CC(NC(=O)c1ccccc1)C(=O)N/N=C/c1ccc(O)cc1 (stereo not drawn),2,1%,-2%,-21%,1%,9
Cc1ccc(C)c2[nH]c(=O)c(CCNC(=O)c3ccc(Br)o3)cc12,/,/,2%,/,/,/
CCc1ccccc1NC(=O)Cn1nnc(C(=O)OC)c1C(=O)OC,/,7%,/,/,/,/
OC1COC(OCc2ccccc2)C(O)C1O (stereo not drawn),-2,-5%,-2%,-9%,1%,-14
Cc1cccc(C(=O)Nc2cc(-c3nc4cccnc4s3)ccc2C)c1,/,5%,/,/,/,/
CC(C)Oc1ccc(C(=O)Nc2ccc(NC(=O)c3ccco3)c(Cl)c2)cc1,40*,-9%,-5%,-39%,0%,50*
O=S1(=O)N(CCN2CC=C(c3c[nH]c4cc(F)ccc34)CC2)c2cccc3c2N1CCC3,/,-10%,?,-16%,-5%,/
COc1ccc(CNC(=O)Cc2ccc(NC(=O)C3=C(C)OCCS3)cc2)cc1,19*,-7%,-9%,-42%,2%,56*
CCCCCn1c(CN2CCCCC2CC)nc2c1c(=O)n(C)c(=O)n2C (stereo not drawn),-3,?,-6%,0%,0%,-5
Oc1ccc(/C=C/c2ccnc3ccccc23)cc1,111*,-9%,-4%,-23%,-2%,109*
Cc1nn(-c2ccccc2)c(Cl)c1/C=C/C(=O)c1ccccc1,19*,?,-16%,-18%,-16%,45
CCc1cc(=O)oc2c3c(cc(OCC(=O)NCc4cccnc4)c12)OC(C)(C)CC3,7,?,13%,317%,10%,13
C/C(=N\NC(=O)c1ccc(F)cc1)c1ccc(NC(=O)Cc2ccccc2)cc1,41*,?,-2%,-24%,0%,90*
CC(C)NS(=O)(=O)c1ccc(OCC(=O)NCC2CCCO2)c(Cl)c1 (stereo not drawn),-2,2%,3%,-4%,0%,-14
SMILES,CHX counter,AmpC inh detg,AMA1-RON2 inh,AmpC no deterg,SARS PLP yeast,Shiga toxin inh
O=C(NCC(c1cccnc1)N1CCc2ccccc21)c1cccc(Br)c1 (stereo not drawn),/,0%,/,/,/,/
FC(F)(F)c1cccc(NCc2n[nH]c(=S)n2C2CCCCC2)c1,-2,-1%,71%,-41%,12%,-5
Cc1ccc(-c2nc(C3CCN(S(C)(=O)=O)CC3)no2)cc1,28*,?,-9%,49%,-7%,38
O=C(N/N=C/c1ccccc1Cl)c1nc2ccc([N+](=O)[O-])cc2c(=O)[nH]1,1,1%,86%,-20%,-2%,-15
Cc1ncc(N=Nc2ccccc2Cl)c(-c2ccccc2)n1,1,-11%,25µM*,2%,-4%,-6
Cc1nn(Cc2ccccc2)c(Cl)c1C(=O)NCCc1ccc(Cl)cc1,14*,?,-1%,22%,-7%,18
O=C(N/N=C/c1ccccc1OC(=O)c1ccc2c(c1)OCO2)c1cccc(F)c1,16,-8%,-8%[2.32 µM],-26%,13%,64*
CC(=O)c1cccc(NS(=O)(=O)c2cc3c(cc2C)NC(=O)CO3)c1,12,-14%,-3%,-14%,0%,-11
CCOC(=O)C1(Cc2ccccc2Cl)CCN(C(=O)c2cnccn2)CC1,50*,1%,-13%,94%,0%,94*
O=C(Nc1nc2c(Br)cc(Br)cc2c(=O)s1)c1ccco1,-1,2%,0%,-14%,-2%,-2
CC(C)(C)C(=O)NC(=S)Nc1cccc(C(=O)O)c1,45*,-3%,25%,3%,0%,84*
CCOC(=O)C1[C@H]2C(=O)N(C(C)c3ccc(OC)cc3)C[C@]23C=C[C@H]1O3 (stereo partly drawn),-2,?,-4%,-2%,0%,5
COc1cc(OC)cc(C(=O)Nc2ccc3c(c2)OCCO3)c1,26*,?,0%,-24%,-13%,/
CCCCN1C(=O)/C(=C2\SC(N3CCOCC3)=NC2=O)c2ccccc21,28*,3%,6%,3%,0%,99*
OCCSc1nnc(Nc2ccccc2)s1,38*,14%,12%,-3%,-10%,87*
COc1ccc(CC(=O)O/N=C(\N)Cc2cccc3ccccc23)cc1OC,2,-14%,9%,32%,-21%,-3
O=C(CN1CCCC1)Nc1ccc(-c2nc3cc(NC(=O)CN4CCCC4)ccc3o2)cc1,33*,-5%,-7%,4%,4%,73*
Cc1ccc(SCCC(=O)N2CCC(C(N)=O)CC2)cc1,14*,-3%,36%,3%,?,-6
COc1ccc(OCc2cc(C(=O)N3CCOCC3)no2)c(Cl)c1,43*,-12%,0%,11%,-2%,91*
COc1ccccc1N1CCN(C(=O)CSc2nc3ccccc3[nH]2)CC1,-2,?,6%,20%,-1%,-4
Cc1nnc(SCc2c(Cl)cccc2Cl)s1,32*,7%,10%,-7%,9%,60*
O=C(O)COc1ccccc1/C=N/NC(=O)c1ccc(F)cc1,3,4%,51%,-23%,-6%,3
Clc1ccc(Cn2nnc3ccccc32)cc1,-1,1%,4%,-14%,-7%,9
